According to PubChem BioAssay (NCI):
This is part of a sample that, as a whole, favours compounds with a hit. Of some 83,000 tested, about 20% had one in any assay.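 Interpretation: 100, growth as untreated; towards 0, rising growth inhibition; 0, no net growth; 0 to -100, cell death. Compounds scoring below 10 were considered active.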 Values without a mark were called inactive. Calls of active or inactive are those of the source.

What follows are molecules tested on IGROV1 ovarian (assay: NCI-60 one-dose screen, 48 h (100 = growth as untreated, 0 = no growth, -100 = all killed)). Settings: 10 µM unless noted.

| Structure (SMILES) | growth |
| --- | --- |
| O=c1[nH]c2ccc(Cl)cc2cc1CSc1ccccc1Nc1nccc(-c2ccc(Cl)cc2)n1 | 82.7% |
| CC(C)(C)OC(=O)N1C(=O)c2c(c3c4ccccc4[nH]c3c3ccc4ccccc4c23)C1=O | 52.7% |
| CNC(=O)c1cc(-c2ccc(NC(=O)Nc3ccc(N4CCN(C)CC4)c(C(F)(F)F)c3)cc2)nc2cccnc12 | -83.9% (active) |
| C/C(=N/NC(N)=S)c1ccc(Nc2nc(SCC(C)C)nc(-c3ccc(F)cc3)c2C#N)cc1 | 21.2% |
| CCCCN1C(=O)/C(=c2\sc3n(c2=O)C2C(NN=3)N(CC)C(=O)N2CC)c2cc(Cl)ccc21 (stereo not drawn) | 65.3% |
| COc1cc(-c2nc3ccc(-c4nnc(SCC(=O)Nc5ccc(C(C)=O)cc5)o4)cc3[nH]2)cc(OC)c1OC | 99.3% |
| N#Cc1c(-c2ccc(Cl)cc2)nc(SCc2ccc(F)cc2)nc1N1CCNCC1 | 39.1% |
| Cn1cc(-c2cc(N)n3nc(-c4cn(C)c5ccc(Br)cc45)cc3n2)c2cc(Br)ccc21 | 76.4% |
| Cc1cc(C(=O)Nc2sc3c(c2C(N)=O)CCC(=O)C3)ccc1OCCN1CCCCC1 | 91% |
| NS(=O)(=O)c1ccc(Nc2nc(SCC(=O)c3ccc(Cl)cc3)nc3ccccc23)cc1 | 82.8% |
| CC(C)(C)Nc1nc2c(OCCc3ccccc3)cccn2c1-c1ccc(O)cc1 | 75.4% |
| CCOc1ccc2nc(NC(=O)c3ccc(C(F)(F)F)cc3)sc2c1 | 113% |
| N#Cc1c(-c2ccc(Cl)cc2)nc(SCc2ccc([N+](=O)[O-])cc2)nc1N1CCNCC1 | -1.76% (active) |
| Cc1cccc(/C=C/c2nn3c(-c4ccco4)nnc3s2)c1 | 98.6% |
| Cc1sc2c(c1C)c(=O)nc1c(-c3nc(-c4ccc(F)cc4)no3)n[nH]n12 | 102% |
| C[C@@H]1CN(c2ccc3ncc(C#Cc4cncc(C(=O)Nc5ccc(CN6CCN(C)CC6)c(C(F)(F)F)c5)c4)n3n2)C[C@H](C)O1 | -5.72% (active) |
| Nc1c(C(=O)Nc2ccc(Cl)cc2)sc2nc(-c3cnccn3)cc(-c3cccs3)c12 | 74.2% |
| O=c1[nH]c2ccccc2cc1CSc1ccccc1Nc1nccc(-c2ccc(C(F)(F)F)cc2)n1 | 67.8% |
| Cc1c(Nc2nnc(SCC(=O)Nc3sc4c(c3C#N)CCCC4)s2)c(=O)n(-c2ccccc2)n1C | 104% |

| Structure (SMILES) | growth |
| --- | --- |
| CS(=O)(=O)c1ccc(-c2nc3ccccn3c2C=Nc2ccc(Cl)cc2)cc1 | 78.4% |
| N[C@@H](Cc1cn(-c2c3ccccc3nc3ccccc23)nn1)C(=O)O | 97.5% |
| CC(C)(C)Nc1nc2c(OCCc3ccccc3)cccn2c1-c1cccc(F)c1 | 10.1% |
| CCN1C(=S)N(c2ccccc2)C2NC(=O)N(/N=C/C=C/c3ccccc3OC)C21 (stereo not drawn) | 92.1% |
| CCOC(=O)c1csc(NC(=O)CSc2nc3sc4c(c3c(=O)n2-c2ccc(Cl)cc2)CCCC4)n1 | 89.6% |
| Cc1ccc(CNS(=O)(=O)/N=C2\NC(=O)NC2=C(Cl)Cl)cc1 | 101% |
| CO/N=C1\CCc2c(sc(NC(=O)c3cccc(C(F)(F)F)c3)c2C(N)=O)C1 | 11.9% |
| O=C(CSc1nc2sc3c(c2c(=O)n1-c1ccc(Cl)cc1)CCCC3)N/N=C/c1ccc(F)cc1 | 104% |
| CN1CCN(Cc2ccc(NC(=O)c3cncc(C#Cc4cnc5[nH]ncc5c4)c3)cc2C(F)(F)F)CC1 | 7.92% (active) |
| CC(C)(C)Nc1nc2c(OCCc3ccccc3)cccn2c1-c1ccc(Cl)cc1 | 23.8% |
| N#Cc1c(-c2ccc(Cl)cc2)nc(SCc2ccccc2)nc1N1CCNCC1 | 46.9% |
| COc1ccc(/C=C/C(=O)c2ccc(NC(=O)CSc3nnc(-c4ccc5nc(-c6ccc(Cl)cc6)[nH]c5c4)o3)cc2)cc1 | 95.3% |
| CC(=O)Nc1cc(F)cc(-c2ccc3[nH]cc(-c4ccccc4)c3n2)c1 | 25.7% |
| C=CCSc1ccc2c(c1)C(N1CCNCC1)=Nc1ccccc1O2 | 63.1% [8.25 µM] |
| Fc1ccc(-c2nc(C(Cl)Cl)nc3cc(-c4ccccc4)nn23)cc1 | 20.4% |
| COc1ccc(NC2=C(Cl)C(=O)C(C)=C(C)C2=O)cc1OC | 39.7% |
| O=C1[C@H]2Cc3c([nH]c4ccccc34)[C@@H](c3ccc(Br)cc3)N2C(=O)CN1C1CCN(Cc2ccccc2)CC1 | 18.7% |
| Cn1c(SCC(=O)c2cccs2)nc2ccccc2c1=O | 74.8% |
| C/C(=C(/c1ccc(Cl)cc1)c1ccc(OCCN)cc1)c1ccc(C)cc1 | 100% |
